High-throughput results deposited in PubChem BioAssay by National Center for Advancing Translational Sciences (NCATS).
Vaccinia mCherry: inhibitors of vaccinia virus infection (mCherry reporter signal); Potency, µM (top dose mostly 36.5 µM), for inactives: at the top dose activity change, negative = inhibition, most hits filed as inhibitors; Vaccinia virus mCherry reporter infection, fluorescence; AID 720579; 310,000 compounds, 0.63% hits; calls by dose curve; tested in A549 cells; note: potency is the fitted concentration of half-maximal effect; nearly all actives have a fitted effect of over 35% in size
HCV inh: HCV inhibition. Huh7.5.1 HCVcc-Cre infection, luciferase reporter, 44 h. Potency, µM (series often up to 41.8 µM), for inactives: top-dose activity change, negative = inhibition, actives largely listed as inhibitors. 340,000 compounds, 3.4% hits. AID 651820; note: potency is the fitted concentration of half-maximal effect
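Cells seeded at 1,000/well and cultured 4 h, then compounds added followed by HCVcc-Cre virus (~0.5 moi). After 44 h further culture, luciferase substrate was added, plates held 15 min at room temperature, and luminescence read for 15 sec.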
HCMV antiviral: inhibitors of human cytomegalovirus. HFF cells, HCMV-luciferase reporter, 72 h; stronger effect = lower value. activity change, negative = inhibition, % at 57.5 µM. 410,000 compounds, 4.5% hits; in the data active = activity change below about -60%; inconclusive = no clear call, values can overlap the other calls; inactive = above about -39%
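Luciferase read-out from HCMV-luciferase-infected HFFs (MOI 1 PFU/cell) 72 h post infection at 37C; compounds added after 16 h cell attachment; activity normalized between buffer-only basal and Salinomycin (10uM) inhibitor controls.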
Vaccinia Venus: inhibitors of vaccinia virus (Venus reporter); Vaccinia virus Venus reporter expression, fluorescence; Potency, µM (titrated, usually from 36.5 µM), inactives show at the top dose activity change, negative = inhibition, most hits filed as inhibitors; 330,000 compounds, 0.46% hits; calls by dose curve; tested in A549 cells; note: potency is the fitted concentration of half-maximal effect; nearly all actives have a fitted effect of over 30% in size
Sm TGR inh: blocks Schistosoma mansoni thioredoxin glutathione reductase; Q962Y6; purified TGR, DTNB reduction, TNB absorbance 405 nm; Potency, µM (top dose mostly 114 µM), without a hit: at the top dose activity change, negative = inhibition, hits mostly inhibitors; 360,000 compounds, 3% hits; AID 485364; note: potency is the fitted concentration of half-maximal effect; nearly all actives have a fitted effect of over 60% in size
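TGR 20 nM + NADPH 100 uM (dispensed conc.), cpd preinc 15 min RT; start with NADPH (500 uM addition) then DTNB (15 mM addition). Kinetic TNB absorbance, 405 nm filter. Four-parameter Hill fit across titration.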
FMDV antiviral: antivirals against foot and mouth disease virus; FMDV antiviral cell-based qHTS; Potency, µM (titrated, usually from 57.9 µM), for inactives: top-dose activity change, negative = inhibition, hits mostly inhibitors; 410,000 compounds, 1.2% hits; AID 1159524; calls by dose curve; tested in HEK293T cells; note: read-out not given here; potency is the fitted concentration of half-maximal effect; nearly all actives have a fitted effect of over 45% in size
* hit, by the source's call. This is a sample that favours compounds with a hit; in the whole collection about 9.3% have one here. Unless noted, calls come from the whole dose curve; as a rule, active = well fitted curve in the direction sought with a large enough effect; inconclusive = small, poorly fitted or top-dose-only effect, or another doubt; inactive = no such curve, though single readings can be large; an effect the other way counts as inactive or inconclusive. % is set by controls: 0 for no effect and ±100 for the full control effect.

Screening COc1ccccc1OCCCn1cc(C(=O)c2ccco2)c2ccccc21 returned HCV inh 11µM*, HCMV antiviral 166, Sm TGR inh 1% and FMDV antiviral -12%.
CC(C)C[C@H]1CN(CCCC[C@H]2CNC(=O)C(=O)N2CC2CCCCC2)C(=O)C(=O)N1CCc1ccccc1 was read as Vaccinia mCherry -17%, HCMV antiviral 16, Vaccinia Venus -3% and FMDV antiviral -14%.
`COC/C=C/C1=CC(=O)C[C@H](c2ccc3c(c2)OCO3)C1` gave Vaccinia mCherry -1%, HCV inh inconclusive, HCMV antiviral 56, Vaccinia Venus -7%, Sm TGR inh inconclusive and FMDV antiviral -28%.
For Cn1c(N)c(C(=O)COC(=O)/C=C/c2ccc(Cl)cc2)c(=O)n(C)c1=O the results were Vaccinia mCherry -14%, HCV inh -30%, HCMV antiviral -30, Vaccinia Venus -21%, Sm TGR inh -6% and FMDV antiviral inconclusive.
Cc1cc2c(ccc3[nH]onc32)n1 was read as Vaccinia mCherry inactive, HCV inh inconclusive, HCMV antiviral -33, Vaccinia Venus -23%, Sm TGR inh 32µM* and FMDV antiviral -15%.
`O=C(CSc1nnc(-c2ccncc2)n1Cc1ccco1)Nc1ccccc1F` gave Vaccinia mCherry -1%, HCV inh 4%, HCMV antiviral inconclusive, Vaccinia Venus -7%, Sm TGR inh 50µM* and FMDV antiviral -8%.
`CCCN(CC(=O)Nc1ccccc1C)C(=O)COC(=O)CSc1ccc([N+](=O)[O-])cc1` gave Vaccinia mCherry -20%, HCV inh 6%, HCMV antiviral -3, Vaccinia Venus -19%, Sm TGR inh -4% and FMDV antiviral -6%.
For Fc1ccc2[nH]c3c(NCc4ccccc4)ncnc3c2c1 the results were Vaccinia mCherry inconclusive, HCV inh 7.9µM*, HCMV antiviral -85*, Vaccinia Venus inconclusive, Sm TGR inh 12% and FMDV antiviral inconclusive.
Oc1ccc(/C=N/Nc2cc(N3CCOCC3)nc(N3CCOCC3)n2)cc1O was read as Vaccinia mCherry -23%, HCV inh inconclusive, HCMV antiviral -26, Vaccinia Venus inconclusive, Sm TGR inh 50µM* and FMDV antiviral inconclusive.
For COc1ccc(C)cc1NC(=O)C(=O)NCC(c1cccnc1)N1CCc2ccccc21 (stereo unspecified) the results were Vaccinia mCherry -17%, HCMV antiviral 21, Vaccinia Venus -15%, Sm TGR inh 1% and FMDV antiviral inconclusive.
`CC(C)[C@H](NC(=O)c1cccc(S(=O)(=O)N2CCOCC2)c1)C(=O)Nc1nccs1` gave Vaccinia mCherry -1%, HCV inh 4%, HCMV antiviral -21, Vaccinia Venus 1%, Sm TGR inh -10% and FMDV antiviral -3%.
`O=C(O)/C=C/C(=O)c1ccc2c(c1)NC(=O)CO2` gave Vaccinia mCherry inactive, HCV inh 9%, HCMV antiviral -18, Vaccinia Venus -8%, Sm TGR inh 1µM* and FMDV antiviral -14%.
O=C(CN1CCCCCCC1)Nc1cc(Cl)cc(Cl)c1 was read as Vaccinia mCherry inconclusive, HCV inh -10%, HCMV antiviral 8, Vaccinia Venus -11%, Sm TGR inh -16% and FMDV antiviral -7%.
Screening CC(C)N(C)NC(=S)Nc1ccccc1 returned Vaccinia mCherry -13%, HCV inh 23%, HCMV antiviral 0, Vaccinia Venus -3%, Sm TGR inh -14% and FMDV antiviral 3%.
Screening COc1cc(NC(=O)Nc2ccccc2)c(OC)cc1NC(=O)CN1CCCCC1 returned Vaccinia mCherry inconclusive, HCV inh 11µM*, HCMV antiviral -3, Vaccinia Venus inconclusive, Sm TGR inh -7% and FMDV antiviral 7%.
For Cn1cnnc1Sc1ccc(C(=O)OCC(=O)Nc2ccccc2)cc1[N+](=O)[O-] the results were HCV inh 25%, HCMV antiviral -3, Sm TGR inh -7% and FMDV antiviral inconclusive.
For COc1cc(-c2cc(-c3ccccc3)nc(SCC(=O)Nc3nccs3)c2C#N)cc(OC)c1OC the results were HCV inh -23%, HCMV antiviral 16, Vaccinia Venus 2%, Sm TGR inh 35% and FMDV antiviral -2%.
Screening CC(Cc1ccccc1Sc1ccccc1)N(C)C (stereo unspecified) returned Vaccinia mCherry -11%, HCV inh 10%, HCMV antiviral -63*, Vaccinia Venus -17%, Sm TGR inh 4% and FMDV antiviral -19%.
For Cc1ccc(C2CC(=O)c3cnc(N4CCN(c5ccccc5)CC4)nc3C2)cc1 (stereo unspecified) the results were HCV inh -5%, HCMV antiviral 23, Sm TGR inh 3% and FMDV antiviral -3%.
CCOC(=O)c1c2c(n(C)c1C)C(=O)C(=O)c1ccc(Br)cc1-2 was read as Vaccinia mCherry -6%, HCV inh inconclusive, HCMV antiviral -97*, Vaccinia Venus -8% and FMDV antiviral 8.9µM*.
For Cc1c(C)c2ccc(OCC(=O)N3CCN(C(=O)C4COc5ccccc5O4)CC3)cc2oc1=O (stereo unspecified) the results were HCV inh inconclusive, HCMV antiviral inconclusive, Sm TGR inh -12% and FMDV antiviral inconclusive.
O=C(CN1C(=O)CSCC1=O)NCc1ccc(F)cc1 was read as HCV inh 9%, HCMV antiviral -15, Sm TGR inh 5% and FMDV antiviral 0%.
`Cc1oc(-c2ccccc2)nc1C(=O)O` gave Vaccinia mCherry inactive, HCV inh 17%, HCMV antiviral 1, Vaccinia Venus -16%, Sm TGR inh -2% and FMDV antiviral -3%.
For CC(C)OP(=O)(OC(C)C)C(Nc1ccc(C(=O)O)cc1)c1ccccc1 (stereo unspecified) the results were HCV inh 20%, HCMV antiviral -34, Sm TGR inh 9% and FMDV antiviral -23%.
Screening COc1ccc(NC(=O)/C=C/c2ccccc2)cn1 returned Vaccinia mCherry -13%, HCV inh -14%, HCMV antiviral 10, Vaccinia Venus -9%, Sm TGR inh 4% and FMDV antiviral 44%.
